Only some compounds are listed: those with a hit (about 7.3% of all), similar ones and a draw of the others.
Luc counter: counter-screen: inhibitors of Kinase-Glo firefly luciferase; Q27757; Kinase-Glo luciferase, ATP luminescence, 8 min; Potency, µM (titrated, usually from 38.3 µM), actives largely listed as inhibitors; 200,000 compounds, 0.28% hits; AID 1379; note: nearly all actives have a fitted effect of over 60% in size
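Inhibition of Kinase-Glo luciferase light generation was assessed at 10 uM ATP in pH 7.2 imidazole buffer, with luminescence measured after eight minutes at ambient temperature.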
NPC1 promoter act: activates the NPC1 promoter | Huh7 NPC1 promoter luciferase reporter, 24 h | Potency, µM (highest dose often 9.22 µM), most hits filed as activators | 320,000 compounds, 2.4% hits; note: nearly all actives have a fitted effect of over 60% in size
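Quantitative HTS used a cell-based reporter: Huh7 cells stably bearing the NPC1 promoter upstream of luciferase were treated with compounds for 24 h, and promoter activation was read as luminescence.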
ELG1 genotox: induces genotoxicity in HEK293T cells with luciferase-tagged ELG1; Potency, µM (top dose mostly 46 µM), usual class: activators; HEK293T ELG1-luciferase reporter, luminescence, 16 h; AID 504466; 330,000 compounds, 1.3% hits; note: nearly all actives have a fitted effect of over 60% in size
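After overnight (16 hr) compound treatment at 37 °C, ELG1-luciferase HEK293T cells were lysed with ONE-Glo; luminescence quantified 30 min later at room temperature.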
Rab9 promoter act: activates the Rab9 promoter | Huh7 Rab9 promoter-luciferase reporter, luminescence, 24 h | Potency, µM (series often up to 9.22 µM), most hits filed as activators | 320,000 compounds, 2.8% hits | AID 485297; note: nearly all actives have a fitted effect of over 60% in size
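Luminescence read-out: Huh7 cells stably expressing Rab9-luciferase, treated 24 h with compound at 37 °C, then lysed with luciferase reagent for 10 min at ambient before reading.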
SMN2 splice up: SMN2 splice variant enhancement. 210,000 compounds, 2.8% hits. AID 1458. Potency, µM (titrated, usually from 46.1 µM), hits mostly activators. HEK293 SMN2-luciferase splicing reporter, luminescence, 30-36 h; note: nearly all actives have a fitted effect of over 55% in size
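HEK293 cells carry an SMN2 […]–luciferase reporter in which exon 7 inclusion puts luciferase in frame. Cells were plated 10-12 h before compound addition, then incubated 30-36 h at 37C. ONE-Glo luminescence was read; sodium butyrate at 4.5 mM final served as control.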
FLuc counter: inhibits or activates purified firefly luciferase, miR-21 counter-screen; AID 588342; 360,000 compounds, 6.9% hits; Potency, µM (top dose mostly 57.5 µM), most hits filed as inhibitors; P08659; purified FLuc, Km substrates, luminescence inhibition; note: nearly all actives have a fitted effect of over 55% in size
Target sequence (P08659 whole entry, looked up): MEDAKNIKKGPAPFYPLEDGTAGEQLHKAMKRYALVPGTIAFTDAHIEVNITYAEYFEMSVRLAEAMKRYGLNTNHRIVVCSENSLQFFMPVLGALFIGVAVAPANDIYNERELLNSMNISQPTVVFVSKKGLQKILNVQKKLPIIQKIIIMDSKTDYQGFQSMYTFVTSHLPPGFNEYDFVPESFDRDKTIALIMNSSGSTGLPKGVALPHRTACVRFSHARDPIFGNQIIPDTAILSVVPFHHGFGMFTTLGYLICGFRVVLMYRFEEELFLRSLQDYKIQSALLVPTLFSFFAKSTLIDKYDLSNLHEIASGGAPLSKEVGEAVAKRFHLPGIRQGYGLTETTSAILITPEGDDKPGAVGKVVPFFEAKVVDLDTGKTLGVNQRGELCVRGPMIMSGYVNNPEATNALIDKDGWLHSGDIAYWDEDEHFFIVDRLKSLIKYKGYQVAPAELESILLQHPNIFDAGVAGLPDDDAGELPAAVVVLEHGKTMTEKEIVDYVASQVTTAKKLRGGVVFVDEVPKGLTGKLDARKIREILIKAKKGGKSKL
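Purified P. pyralis luciferase (10nM final) with 10uM D-luciferin and 10uM ATP (Km levels) in 50mM Tris acetate pH 7.5, 10mM Mg acetate, 0.01% Tween-20, 0.05% BSA; qHTS 6-point titration, ~60 µM downward; luminescence read.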
Hits are given with their value; [ ] = another dose, or the depositor's remark. Calls come from the whole dose curve; as a rule, active = well fitted curve in the direction sought with a large enough effect; inconclusive = small, poorly fitted or top-dose-only effect, or another doubt; inactive = no such curve, though single readings can be large; an effect the other way counts as inactive or inconclusive.

Screening CCN(CC)S(=O)(=O)c1cccc(NC(=O)COC(=O)CNC(=O)c2cccc(F)c2)c1 returned NPC1 promoter act inactive, ELG1 genotox inactive, Rab9 promoter act inactive and FLuc counter inactive.
For COc1ccc(-c2cnnn2-c2ccc(NC(=O)c3c(F)cccc3F)cc2)cc1 the results were FLuc counter inactive.
For CN(c1ccc(O)cc1)c1nc(-c2cccs2)cs1 the results were Luc counter inactive, NPC1 promoter act inactive, ELG1 genotox inactive, Rab9 promoter act inactive and FLuc counter inactive.
Screening O=C(O)/C=C/c1cn(-c2ccccc2)nc1-c1cccc([N+](=O)[O-])c1 returned NPC1 promoter act inactive, ELG1 genotox inactive, Rab9 promoter act inactive and FLuc counter inconclusive.
Screening COc1ccc(-c2nc(Cn3c(SCc4ccccc4F)nc4cccnc43)c(C)o2)cc1 returned FLuc counter 13µM.
`CCOC(=O)c1sc(NC(=O)c2ccc(Br)o2)cc1C` gave Luc counter inconclusive, NPC1 promoter act 3.98µM, ELG1 genotox 2.31µM, Rab9 promoter act 1.58µM, SMN2 splice up 11.2µM and FLuc counter 3.38µM.
For COc1ccc(-n2nc(C(=O)NCC(=O)N3CCC(C(N)=O)CC3)c3ccccc3c2=O)cc1 the results were NPC1 promoter act inactive, ELG1 genotox inconclusive, Rab9 promoter act inactive and FLuc counter 10.7µM.
Screening COc1cc(NC(=O)n2ncc3cc(Cl)ccc32)cc(OC)c1 returned NPC1 promoter act inactive, ELG1 genotox inconclusive, Rab9 promoter act inconclusive and FLuc counter 12µM.
Screening O=C(Nc1ccccn1)c1sc2cccc(F)c2c1Cl returned Luc counter inactive, NPC1 promoter act inconclusive, ELG1 genotox inconclusive, Rab9 promoter act inconclusive, SMN2 splice up 2.5µM and FLuc counter 0.38µM.
For Nc1ncnc2c1ncn2[C@@H]1O[C@H](COS(=O)(=O)O)[C@@H](O)[C@H]1O the results were NPC1 promoter act inactive, ELG1 genotox inactive, Rab9 promoter act inactive and FLuc counter inactive.
Screening CCCCCC(=O)/C=C/C=C\C/C=C\C/C=C\CCCC(=O)O returned Luc counter inactive and SMN2 splice up inactive.
`O=C(NCCc1ccccn1)c1ccc2nc(Cc3ccccc3F)oc2c1` gave NPC1 promoter act 2.8µM, ELG1 genotox 4.6µM, Rab9 promoter act 2µM and FLuc counter 11µM.
For Cc1c(N=C2C=CC(=O)c3ccccc32)c(=O)n(-c2ccccc2)n1C the results were Luc counter inactive, NPC1 promoter act inactive, ELG1 genotox inactive, Rab9 promoter act inactive, SMN2 splice up inactive and FLuc counter inconclusive.
Cc1csc(NC(=O)c2ccccc2O)n1 was read as Luc counter inactive, NPC1 promoter act inconclusive, ELG1 genotox inconclusive, Rab9 promoter act inconclusive, SMN2 splice up inactive and FLuc counter 12µM.
Screening CC(C(=O)NC1C=CS(=O)(=O)C1)N1C(=O)/C(=C/c2cccc(Cl)c2)SC1=S (stereo unspecified) returned NPC1 promoter act inactive, ELG1 genotox inactive, Rab9 promoter act inactive and FLuc counter 15µM.
For Cc1ccc(-c2nc(CS(=O)CC(=O)N3CCN(c4ccc(Cl)cc4)CC3)c(C)o2)cc1 (stereo unspecified) the results were FLuc counter inactive.
Fc1ccc(/C=N/NC(=S)Nc2cccnc2)cc1 was read as Luc counter inactive, NPC1 promoter act inactive, ELG1 genotox 23.1µM, Rab9 promoter act inactive, SMN2 splice up inactive and FLuc counter inconclusive.
Screening Nc1cccc(Nc2ccccc2)c1 returned Luc counter inactive, NPC1 promoter act inactive, ELG1 genotox inactive, Rab9 promoter act inactive and FLuc counter inactive.
`CN(C)c1ccc(N=Nc2ccccc2C(=O)OCC(=O)Nc2ccccc2C(F)(F)F)cc1` gave Luc counter inactive, NPC1 promoter act inactive, ELG1 genotox inactive, Rab9 promoter act inactive, SMN2 splice up inactive and FLuc counter 9.53µM.
For O=C(Nc1nnc(-c2cccs2)o1)c1cccc(Oc2ccccc2)c1 the results were Luc counter inactive, NPC1 promoter act inactive, ELG1 genotox inactive, Rab9 promoter act inactive, SMN2 splice up inactive and FLuc counter inactive.
For S=C1NC2(CCS1)Oc1ccccc1C1CC(c3ccccc3)=NN12 (stereo unspecified) the results were NPC1 promoter act inactive, ELG1 genotox inactive, Rab9 promoter act inactive and FLuc counter 26.9µM.
NC(N)=NCCCC(=O)O was read as Luc counter inactive[7.66 µM] and SMN2 splice up inactive[9.22 µM].
CN(C)c1ccc(C(=O)Nc2nnc(C3=COCCO3)o2)cc1 was read as Luc counter inactive, NPC1 promoter act inactive, ELG1 genotox inactive, Rab9 promoter act inactive, SMN2 splice up inactive and FLuc counter inactive.
Screening COc1cccc(NC(=O)c2ccc(NC(=O)C(C)C)cc2)c1 returned NPC1 promoter act inconclusive, ELG1 genotox inconclusive, Rab9 promoter act inconclusive and FLuc counter 11µM.
`CC(=O)Oc1ccc(Cl)cc1/C=C/c1ccc2ccccc2n1` gave Luc counter inactive, NPC1 promoter act 3.2µM, ELG1 genotox inactive, Rab9 promoter act inconclusive, SMN2 splice up 14µM and FLuc counter 5.4µM.
`COc1cc(OC)c(NC(=O)C(C)n2c(=O)cc(-c3ccccc3)c3c(C)nn(C)c32)cc1Cl` (stereo unspecified) gave FLuc counter inactive.
`Nc1ccc(C#Cc2ccc3c(=O)c4ccccc4oc3c2)cc1` gave NPC1 promoter act 2.24µM, ELG1 genotox inconclusive, Rab9 promoter act 3.55µM and FLuc counter inconclusive.
Cc1c(NS(=O)(=O)c2ccc(C(C)(C)C)cc2)c(=O)n(-c2ccccc2)n1C was read as SMN2 splice up inactive and FLuc counter inactive.
Screening Cc1ccc(NC(=O)CO/N=C/c2ccc(N(C)C)cc2)cc1 returned Luc counter inactive, NPC1 promoter act inactive, ELG1 genotox inactive, Rab9 promoter act inactive, SMN2 splice up inactive and FLuc counter 15.1µM.
`CCCCOc1ccc(-c2[nH]ncc2C=O)cc1` gave NPC1 promoter act inactive, ELG1 genotox inconclusive, Rab9 promoter act inactive and FLuc counter inconclusive.
`COc1ccc(/C=N/c2nc3ccccc3n2CCN2CCCCC2)cc1OC` gave Luc counter inactive, NPC1 promoter act inactive, ELG1 genotox inactive, Rab9 promoter act inactive, SMN2 splice up inactive and FLuc counter inactive.
Screening CCCCN(CC)C(=O)Cn1nc(C)c2c(C)n(-c3ccccc3)nc2c1=O returned FLuc counter inactive.
Screening CC(C)c1cc(C(=O)NNC(=S)NC2CCCCC2)cs1 returned NPC1 promoter act 3.98µM, ELG1 genotox inconclusive, Rab9 promoter act inconclusive and FLuc counter inconclusive.
`Clc1c(CSc2nc3ccccc3o2)nc2ccccn12` gave Luc counter inactive, NPC1 promoter act 1.6µM, ELG1 genotox 2.6µM, Rab9 promoter act 2µM, SMN2 splice up 14µM and FLuc counter 1.9µM.
Screening Oc1c(N=Nc2ccccc2)sc2ccccc12 returned NPC1 promoter act inconclusive, ELG1 genotox 2.3µM, Rab9 promoter act 3.2µM and FLuc counter 0.38µM.
Screening Cc1cnc(NC(=O)C2CCC(C(C)(C)C)CC2)s1 (stereo unspecified) returned NPC1 promoter act inactive, ELG1 genotox inactive, Rab9 promoter act inconclusive and FLuc counter 19µM.

High-throughput results as filed in PubChem.
